Laboratory results published in the supplement of paper PMC6555819.

Columns and labels:
Assay in all cases: PBM binding z-score (relative to random genomic background probes); higher = stronger binding; sequences stand for … in GC…GCGATTGACAGCGTAGAATGAAGG
[1] = test system: FXR:RXRa (NR concentration 270 nM, RXRa partner concentration 90 nM)
Method in brief: (§1)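 Binding z-scores take random background probes as their reference. They come from custom Agilent 4×180K protein-binding microarrays incubated 1 h with ligand-free nuclear receptor dimers, with antibodies against each partner (one per run) detecting binding. Scanned fluorescence was regression-normalized.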

[2] = test system: LXRa:RXRa (NR concentration 270 nM, RXRa partner concentration 90 nM)
Method in brief: as §1

[3] = test system: LXRa homodimer (NR concentration 270 nM)
Method in brief: as §1

[4] = test system: LXRb:RXRa (NR concentration 270 nM, RXRa partner concentration 90 nM)
Method in brief: as §1

[5] = test system: LXRb homodimer (NR concentration 270 nM)
Method in brief: as §1

[6] = test system: PPARa:RXRa (NR concentration 270 nM, RXRa partner concentration 90 nM)
Method in brief: as §1

[7] = test system: PPARg:RXRa (NR concentration 180 nM, RXRa partner concentration 90 nM)
Method in brief: as §1

[8] = test system: PPARg:RXRa 270nM:90nM, anti-RXR (NR concentration 270 nM, RXRa partner concentration 90 nM)
Method in brief: as §1

[9] = test system: PPARg:RXRa 30nM:10nM, anti-RXR (NR concentration 30 nM, RXRa partner concentration 10 nM)
Method in brief: as §1

[10] = test system: PPARg:RXRa 90nM:30nM, anti-RXR (NR concentration 90 nM, RXRa partner concentration 30 nM)
Method in brief: as §1

Sequence | PBM binding z-score [1] | PBM binding z-score [2] | PBM binding z-score [3] | PBM binding z-score [4] | PBM binding z-score [5] | PBM binding z-score [6] | PBM binding z-score [7] | PBM binding z-score [8] | PBM binding z-score [9] | PBM binding z-score [10]
ATCGAAAGGTCGACGAGGTGAGGATACACCGTTT | 4.5 | 3.36 | 0.0188 | 2.44 | 0.655 | 4.27 | 3.09 | 3.46 | 1.36 | 2.36
TCAGACAGGTGAATGTAACTCAGGTACGCAGTCG | 0.149 | 0.452 | 0.0267 | 0.271 | -0.401 | 0.789 | 0.834 | 1.72 | 2.99 | 2.36
TCTATTAGTTGATTAGGTCAACCGAAACAGCGGA | 1.7 | 2 | 1.49 | 2.02 | 1.35 | 2.94 | 1.16 | 3.19 | 3.91 | 3.59
GGAAGGAGGGCATTCGAGTTGATAGCATGGCGAT | 1.31 | 1.78 | 0.199 | 0.866 | 0.337 | 1.46 | 0.926 | 1.07 | -0.0182 | 0.639
CTACCTAGGTGAACAAGGTCGTTGATTACTATTC | 0.921 | 0.98 | 0.31 | 1.61 | -0.219 | 2.31 | 1.31 | 1.36 | -0.0446 | 0.717
CTCGAAAGTTCGGTTGAGGTGAGTATACGGATAA | 0.279 | 0.2 | -0.166 | 0.297 | -0.341 | 0.506 | -0.114 | 0.109 | -0.0109 | 0.125
ATCTCTAGGTAACAAATTCAGTGAAAGAGAGGAC | 0.723 | 0.714 | 0.441 | 0.288 | 1.15 | 0.552 | 0.558 | 0.598 | 0.83 | 0.732
CCGAGTGGGGCAAGGTTACCATAACGCACAGCCA | 0.236 | 0.965 | -0.227 | 0.664 | -0.711 | 1.78 | 2.73 | 2.77 | 0.815 | 2.3
CCTGCTAGGTCAATGGACAGCTAAAGCAGCTCGC | 2.71 | 2.11 | -0.488 | 1.29 | -0.325 | 2.73 | 1.63 | 2.17 | 0.0027 | 1.05
AGTCAAAGTTCACTAGGTACCGTAAGATTCAGCT | 4.67 | 5.23 | 3.18 | 3.05 | 0.945 | 4.23 | 5.85 | 6.01 | 2.8 | 5.22
TAGCCTAGGTCATGCGGGCCATTATAGTGTCGGC | 4.23 | 3.27 | 0.473 | 1.96 | -0.482 | 3.6 | 2.62 | 2.47 | 0.148 | 1.56
CCGACTGGGGCATAAGGTTTCCATAAGCCAGCCC | 0.03 | -0.0633 | -0.565 | -0.536 | -1.41 | 0.26 | 1.11 | 1.75 | -0.0792 | 1.44
